In PubChem BioAssay (NCI):
The panel holds about 79,000 compounds, 15% with a hit somewhere; the sample as a whole holds those more often. No stated cut-off is given here; in the data, active means growth inhibition above about 70%; inactive means the rest.

How the values were obtained:
[1] = NCI Yeast Anticancer Drug Screen. Data for the rad50 strain (AID 155);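 further: 0% = growth of vehicle-only cultures of the same strain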; conditions: S. cerevisiae rad50 strain growth inhibition; at 50.0 µM; active compounds read high
Method in brief: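 Yeast carrying a defined DNA repair defect were exposed to test compounds, and growth was compared with vehicle-treated controls to give percent inhibition.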

[2] = NCI Yeast Anticancer Drug Screen. Data for the mec2-1 strain (AID 157); conditions: S. cerevisiae mec2-1 strain, at 50.0 µM, active compounds read high
Method in brief: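 Readout is yeast growth inhibition, normalised to vehicle-treated controls, in the mec2-1 strain exposed to compound.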

[3] = NCI Yeast Anticancer Drug Screen. Data for the sgs1 mgt1 strain (AID 161);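 further: 0% = growth of cultures given vehicle only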; conditions: S. cerevisiae sgs1 mgt1 strain, at 50.0 µM, active compounds read high
Method in brief: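 Growth of a repair-deficient yeast mutant was monitored after compound treatment and expressed as inhibition relative to vehicle-treated cultures.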

[4] = NCI Yeast Anticancer Drug Screen. Data for the cln2 rad14 strain (AID 165);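 further: 0% = growth equal to vehicle treated cultures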; conditions: S. cerevisiae cln2 rad14 strain, at 50.0 µM, active compounds read high
Method in brief: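 Relative to vehicle controls, growth inhibition of compound-treated cln2 rad14 yeast was recorded.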

[5] = NCI Yeast Anticancer Drug Screen. Data for the bub3 strain (AID 167); conditions: S. cerevisiae bub3 mutant strain, at 50.0 µM, active compounds read high
Method in brief: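 Compounds were applied to a genetically altered yeast strain carrying a cell-cycle control defect. Growth inhibition was scored against vehicle-treated controls.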

[6] = NCI Yeast Anticancer Drug Screen. Data for the mlh1 rad18 strain (AID 175); conditions: S. cerevisiae mlh1 rad18 strain growth inhibition; at 50.0 µM; active compounds read high
Method in brief: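 Test agents were incubated with a yeast strain of defined genotype (DNA damage repair defect). Inhibition of growth was derived by comparison with vehicle-exposed cultures.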

Measured: growth inhibition

Cc1nn(-c2ccccc2)nc1C(=O)Nc1ccc2[nH]ncc2c1
inactive: [1] -39.2% | [2] -48.1% | [3] -8.95% | [4] -15.8% | [5] -22.9% | [6] -24.6%

C=C1C(=O)OC2CCCC(O)C12 (stereo unspecified)
inactive: [1] 2.35% | [2] 2.45% | [3] -6.55% | [4] -39% | [5] -12.2% | [6] 1.9%

Nc1nc(SCC(=O)O)nc(N)c1N=Nc1ccc(S(=O)(=O)NC(=O)c2ccccc2)cc1
inactive: [1] 7.3% | [2] 5.75% | [3] -7.4% | [4] -0.3% | [5] 0.1% | [6] 15.6%

NC1=NC(c2ccccc2O)CC(=O)N1 (stereo unspecified)
inactive: [1] -6.4% | [2] -8.25% | [3] -12.9% | [4] -32.6% | [5] -3.9% | [6] -6.35%

CC(=O)C1CCC2C3CCC4CC5(CCC4(C)C3C(=O)CC12C)NC(C(=O)O)CS5 (stereo unspecified)
inactive: [1] 2.25% | [2] 3.4% | [3] 5.85% | [4] -6.25% | [5] -0.6% | [6] -1.35%

COc1cc2c3cc1Oc1c(OC)c(OC)cc4c1C(Cc1ccc(O)c(c1)Oc1ccc(cc1)CC3N(C)CC2)CN(C)C4 (stereo unspecified)
inactive: [1] -17.6% | [2] -37.9% | [3] -3.6% | [4] -17.4% | [5] 3.35% | [6] 25.1%

C[n+]1cn(C2=C([O-])c3ccccc3C(=O)/C2=N\S(=O)(=O)c2ccccc2)c2ccccc21
inactive: [1] 0.95% | [2] 4.8% | [3] 2.4% | [4] -0.6% | [5] 4.35% | [6] -28.9%

Cc1nc2nnc(N)n2nc1C
inactive: [1] 10.1% | [2] -6.15% | [3] 3.75% | [4] -22% | [5] 8.45% | [6] 4.05%

c1ccc(CC2(c3ccccc3)OCc3ccccc32)cc1 (stereo unspecified)
inactive: [1] 6% | [2] 12.2% | [3] 17.6% | [4] 15.4% | [5] -2.2% | [6] 20.5%

O=C(O)CNC(=O)C(Cc1ccccc1)NC(=O)CNC(=O)C(CSC(c1ccccc1)c1ccccc1)NC(=O)C(CSC(c1ccccc1)(c1ccccc1)c1ccccc1)N1C(=O)c2ccccc2C1=O (stereo unspecified)
inactive: [1] 1.5% | [2] 14.1% | [3] -3.7% | [4] -17.9% | [5] -7.05% | [6] 11%

CN(C)c1ncnc2c1cnn2C1OC(CO)C(O)C1O (stereo unspecified)
inactive: [1] 5.85% | [2] 14.2% | [3] 17.3% | [4] 15.2% | [5] 19.6% | [6] 30.7%

Nc1nnnn1C(=O)NCCCl
inactive: [1] -6.55% | [2] 0.6% | [3] -6.45% | [4] -24.8% | [5] -20.4% | [6] -5.25%

CC(=O)N(c1ccccc1)c1cc(Cl)cc[n+]1[O-]
inactive: [1] 8.5% | [2] 3.5% | [3] 5.45% | [4] -3.7% | [5] 5.3% | [6] -2.05%

COc1ccc(C(O)C(=O)c2nc3ccc(Cl)cc3[nH]c2=O)cc1 (stereo unspecified)
inactive: [1] -30.1% | [2] -28.6% | [3] -22.2% | [4] -33.7% | [5] -16.6% | [6] -20.2%

CCc1cccc(NC(=O)c2cc(/C=C/c3ccccc3)[nH]c(=S)n2)c1
inactive: [1] -15.9% | [2] -19.4% | [3] 6.95% | [4] -1.85% | [5] -6.85% | [6] -12.1%

O=[N+]([O-])c1ccc(Sc2ccc([N+](=O)[O-])cc2)cc1
inactive: [1] 2.35% | [2] 1.45% | [3] 8% | [4] 22.6% | [5] -0.1% | [6] 11.3%

CN(O)C(=O)c1ccccc1
inactive: [1] 5.45% | [2] -8.4% | [3] -6.35% | [4] 11.9% | [5] 15.1% | [6] 16.9%

Cc1ccc(CNC(=O)NCCCCCCNC(=O)NCc2ccc(C)cc2)cc1
inactive: [1] -29.4% | [2] -6.45% | [3] -9.95% | [4] -20.3% | [5] -2.95% | [6] -1.1%

CCC(CCCN)Nc1cc(OC)cc2c(C)ccnc12 (stereo unspecified)
inactive: [1] -53.9% | [2] -3.1% | [3] 1.75% | [4] -4.5% | [5] 21.2% | [6] -21.2%

Nc1nc2c(c(=O)[nH]1)NC(CCNc1ccc(C(=O)NC(CCC(=O)O)C(=O)O)cc1)CN2 (stereo unspecified)
inactive: [1] 14% | [2] 14.9% | [3] 25.6% | [4] 19.6% | [5] 7.65% | [6] 16.1%

CSCCC(NC=O)C(=O)O (stereo unspecified)
inactive: [1] -0.65% | [2] -5.35% | [3] 7.9% | [4] 1.05% | [5] 5.75% | [6] 3.8%

CN(C)Cc1c(CC(O)(c2ccccc2)c2ccccc2)ccc2ccccc12
inactive: [1] 10.8% | [2] -4.75% | [3] -12.2% | [4] -0.55% | [5] -1.2% | [6] 5.6%

COc1ccc(/C=C2\N=C(c3ccccc3)OC2=O)c(Br)c1OC(C)=O
inactive: [1] -20.1% | [2] 0.7% | [3] -12.7% | [4] -12.3% | [5] -0.8% | [6] 14.3%

COC1=C(C(=O)OC(C)(C)C)[C@]2(C)C(C(=O)OC(C)(C)C)C(OC)=C(C(=O)OC(C)(C)C)[C@]2(C)C1C(=O)OC(C)(C)C (stereo partly specified)
inactive: [1] 30.6% | [2] 15.4% | [3] 22.8% | [4] 17.6% | [5] -3.25% | [6] 29.9%

CCCCN(Cc1ccccc1)C(=O)Nc1ccccc1
inactive: [1] 4.5% | [2] 30.1% | [3] 33.1% | [4] -8.1% | [5] 39% | [6] 1.2%

Cc1cn(C2OC3COC2C3O)c(=O)[nH]c1=O (stereo unspecified)
inactive: [1] -20.8% | [2] 0.55% | [3] 10.7% | [4] 27.2% | [5] -6% | [6] -4.75%

CCCCC(CC)CN(CC(CC)CCCC)C1C=CCCC1 (stereo unspecified)
inactive: [1] 3.6% | [2] -10.3% | [3] 7.9% | [4] -36.8% | [5] 6.5% | [6] 2.7%

Cc1cc(C)n2ncc(Br)c2n1
inactive: [1] 26.2% | [2] 13.1% | [3] 14.2% | [4] -35% | [5] 12.9% | [6] 8.15%

Cc1cc2c(=O)c(C)c[nH]c2cc1Cl
inactive: [1] -21.6% | [2] 5.2% | [3] -2.6% | [4] -46.1% | [5] -10.6% | [6] -7.55%

CCON=C(c1ccc(Cl)cc1)c1ccc(Cl)cc1
inactive: [1] 2.45% | [2] -21.6% | [3] 12.7% | [4] 16.8% | [5] 26.1% | [6] 1.4%

O=c1oc2ccc(Cl)cc2c(=O)n1-c1cc(Cl)ccc1[N+](=O)[O-]
inactive: [1] -4.65% | [2] -21% | [3] -6.8% | [4] -11.5% | [5] 0.45% | [6] 21.6%

O=C1[C@H]2ON(c3ccccc3)C(c3ccc(Cl)cc3)[C@H]2C(=O)N1c1ccc(Cc2ccc(N3C(=O)[C@@H]4ON(c5ccccc5)C(c5ccc(Cl)cc5)[C@@H]4C3=O)cc2)cc1 (stereo partly specified)
inactive: [1] 1.75% | [2] 8.6% | [3] 0.2% | [4] 26.4% | [5] 21.4% | [6] 7.6%

O=C(O)/C=C\Sc1ccccc1C(=O)O
inactive: [1] 2.05% | [2] -15.9% | [3] -6.5% | [4] -2.05% | [5] -10.2% | [6] 23.1%

Cc1ccc(/C=N/NC(N)=O)cc1
inactive: [1] 25.6% | [2] 15.8% | [3] 12.3% | [4] 10.4% | [5] 17.2% | [6] -3.85%

COC(=O)C1(C(C(=O)c2ccccc2)c2ccccc2)NC(=S)NC(=O)C1C#N (stereo unspecified)
inactive: [1] -14.4% | [2] 10.2% | [3] -19.9% | [4] 6.25% | [5] -15.4% | [6] -9.7%

c1ccc(N=C(Nc2ccccc2)N2CCCCC2)cc1
inactive: [1] -20% | [2] -50.4% | [3] -7.9% | [4] 9.85% | [5] 9.35% | [6] -21.6%

Cc1cc(C)cc([N+](=O)[O-])c1
inactive: [1] 8.5% | [2] -19% | [3] 1.3% | [4] 20.1% | [5] 4.65% | [6] -26.3%

Cc1ccc(Cc2nn(C)c(=O)n2-n2cccc2)cc1
inactive: [1] -37.1% | [2] -13.7% | [3] -10% | [4] -1.7% | [5] -19.1% | [6] -7.45%

NC(Cc1ccc(CP(=O)(O)O)cc1)C(=O)O (stereo unspecified)
inactive: [1] -44.8% | [2] -61.3% | [3] -55.1% | [4] -20% | [5] -27.5% | [6] -70.3%

CCc1cccc(CC)c1Nc1nc(-c2ccccc2-c2ccccc2)cs1
inactive: [1] -29.1% | [2] -4.4% | [3] -7.05% | [4] -99.2% | [5] -20.9% | [6] -39.9%

CCCC(=O)c1cc(-c2cc(C(=O)CCC)nc(N)n2)nc(N)n1
inactive: [1] 3.65% | [2] -3.4% | [3] 3.1% | [4] -15.9% | [5] -7.1% | [6] -0.4%
